Measured values published in PubChem BioAssay (Tox21).
Results filed as inconclusive are left out. Calls of active or inactive are those of the source. Unless noted, the call rests on the fitted dose curve; in most records, active means well fitted curve in the direction sought with a large enough effect in the repeat runs; inconclusive means weak or mixed curves; inactive means no such curve, though single readings can be large; an effect the other way counts as inactive or inconclusive.

Experiments:
[1] = target: Aryl hydrocarbon receptor (Homo sapiens) (UniProt P35869); assay: qHTS assay to identify small molecule that activate the aryl hydrocarbon receptor (AhR) signaling pathway (AID 743085);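 further: HG2L7.5c1 human HepG2 liver cells with stably integrated DRE-driven firefly reporter; series mostly up to about 70 µM; nearly all actives have a fitted effect of over 15% in size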
Chain of Aryl hydrocarbon receptor (Homo sapiens) (P35869 whole entry, looked up): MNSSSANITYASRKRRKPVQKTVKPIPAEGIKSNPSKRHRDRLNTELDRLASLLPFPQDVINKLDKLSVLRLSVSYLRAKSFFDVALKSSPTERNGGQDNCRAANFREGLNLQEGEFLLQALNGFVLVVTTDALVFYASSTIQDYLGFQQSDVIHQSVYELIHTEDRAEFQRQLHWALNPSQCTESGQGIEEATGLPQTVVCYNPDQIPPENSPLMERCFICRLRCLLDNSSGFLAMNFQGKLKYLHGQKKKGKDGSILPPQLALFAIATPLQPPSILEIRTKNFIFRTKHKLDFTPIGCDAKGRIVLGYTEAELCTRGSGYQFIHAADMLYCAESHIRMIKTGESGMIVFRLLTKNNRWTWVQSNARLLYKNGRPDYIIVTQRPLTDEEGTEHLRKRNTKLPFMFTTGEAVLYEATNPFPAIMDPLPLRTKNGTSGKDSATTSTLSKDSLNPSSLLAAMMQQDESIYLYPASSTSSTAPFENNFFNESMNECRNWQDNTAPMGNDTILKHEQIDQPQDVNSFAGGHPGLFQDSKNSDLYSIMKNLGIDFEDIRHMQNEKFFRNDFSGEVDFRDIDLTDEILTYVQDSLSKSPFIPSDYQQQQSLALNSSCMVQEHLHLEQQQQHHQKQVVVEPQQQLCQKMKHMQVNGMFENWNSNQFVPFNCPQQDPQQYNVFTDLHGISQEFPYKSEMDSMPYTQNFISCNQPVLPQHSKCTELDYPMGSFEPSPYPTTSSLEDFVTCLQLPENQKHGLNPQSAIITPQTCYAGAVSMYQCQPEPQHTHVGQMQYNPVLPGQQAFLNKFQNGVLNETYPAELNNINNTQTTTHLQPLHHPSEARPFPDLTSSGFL
Method in brief: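 AhR agonist activity is inferred from enhanced light output of a DRE-controlled firefly luciferase reporter in HepG2 cells, measured with ONE-Glo following 24 h treatment at 37C.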

[2] = qHTS assay to identify small molecule that activate the aryl hydrocarbon receptor (AhR) signaling pathway - cell viability counter screen (AID 743086);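 further: HepG2 liver cells carrying the AhR DRE luciferase reporter; series mostly up to about 70 µM; nearly all actives have a fitted effect of over 45% in size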
Method in brief: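 HepG2-AhR-luc (HG2L7.5c1) cells, 4000/well, treated 24 h at 37 C with compound; viability measured as CellTiter-Fluor fluorescence after 30 min in the same wells as the luciferase read.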

[3] = target: Peroxisome proliferator-activated receptor gamma (Homo sapiens) (UniProt P37231); assay: qHTS assay to identify small molecule agonists of the peroxisome proliferator-activated receptor gamma (PPARg) signaling pathway (AID 743094; active means well fitted activation curve with a large enough effect in the signal ratio in the repeat runs, not every such curve was filed as active; the % refers to the signal ratio)
Chain of Peroxisome proliferator-activated receptor gamma (Homo sapiens) (P37231 whole entry, looked up): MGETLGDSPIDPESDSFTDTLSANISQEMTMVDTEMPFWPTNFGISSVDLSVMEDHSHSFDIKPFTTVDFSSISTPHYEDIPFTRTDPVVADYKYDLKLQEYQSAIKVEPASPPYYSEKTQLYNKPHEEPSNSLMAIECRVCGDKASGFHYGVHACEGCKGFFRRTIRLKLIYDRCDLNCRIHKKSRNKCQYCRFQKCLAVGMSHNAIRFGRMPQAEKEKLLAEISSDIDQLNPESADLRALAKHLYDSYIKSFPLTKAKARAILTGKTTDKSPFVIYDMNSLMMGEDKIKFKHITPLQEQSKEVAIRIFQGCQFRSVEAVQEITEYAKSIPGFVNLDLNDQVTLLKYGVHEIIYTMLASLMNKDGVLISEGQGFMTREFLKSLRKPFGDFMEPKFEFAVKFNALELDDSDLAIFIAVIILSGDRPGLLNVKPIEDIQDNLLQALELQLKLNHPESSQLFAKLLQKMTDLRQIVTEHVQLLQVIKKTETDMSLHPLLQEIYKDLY
Method in brief: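 Agonism was assessed in a beta-lactamase reporter system, HEK293H cells with a stably integrated UAS-bla construct under PPARg control; the 17 h treatment at 37C preceded a 1 h room-temperature FRET substrate read.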

[4] = target: Peroxisome proliferator-activated receptor gamma (Homo sapiens) (UniProt P37231); assay: qHTS assay to identify small molecule antagonists of the peroxisome proliferator-activated receptor gamma (PPARg) signaling pathway (AID 743191; calls by dose curve; further: series mostly up to about 63 µM; nearly all actives have a fitted effect of over 30% in size)
Method in brief: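 GeneBLAzer PPARg UAS-bla HEK293H cells, 5 h post-plating, exposed to compounds 17 h at 37C. LiveBLAzer B/G FRET substrate added for 1 h at room temperature; beta-lactamase reporter read by fluorescence intensity.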

[5] = qHTS assay to identify small molecule antagonists of the peroxisome proliferator-activated receptor gamma (PPARg) signaling pathway - cell viability counter screen (AID 743194); further: nearly all actives have a fitted effect of over 55% in size
Method in brief: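 Cytotoxicity counter screen in PPARg-bla HEK293H cells, same wells as reporter assay. Compounds plus 50 nM rosiglitazone (final) for 17 h at 37 C, then viability read by CellTiter-Glo luminescence.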

[6] = qHTS assay for small molecule agonists of the antioxidant response element (ARE) signaling pathway (AID 743202; active means well fitted activation curve with a large enough effect in the signal ratio in the repeat runs, not every such curve was filed as active; the % refers to the signal ratio)
Method in brief: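 HepG2 ARE-bla reporter line, 2,000 cells/well; 5 h preincubation 37 C/5% CO2; compound (DMSO) 16 h 37 C; B/G FRET substrate 2 h RT; fluorescence intensity.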

[7] = qHTS assay for small molecule agonists of the antioxidant response element (ARE) signaling pathway - cell viability counter screen (AID 743203; calls by dose curve; further: nearly all actives have a fitted effect of over 55% in size)
Method in brief: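 ATP content via CellTiter-Glo luminescence served as the viability measure. Cells: ARE-bla HepG2, 2,000 per well. Exposure: 16 hrs, 37C/5% CO2.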

[8] = qHTS assay for small molecule activators of the heat shock response signaling pathway (AID 743210; active means well fitted activation curve with a large enough effect in the signal ratio in the repeat runs, with a control signal flat, not every such curve was filed as active; the % refers to the signal ratio;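 further: HeLa cells with beta-lactamase reporter driven by heat shock elements; series mostly up to about 63 µM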)
Method in brief: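 Beta-lactamase reporter read-out: FRET substrate fluorescence after 2.5 h at RT, following 5 h compound treatment at 37 C of HeLa cells carrying HSE-driven bla reporter; quantitative HTS format.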

[9] = qHTS assay to identify small molecule agonists of the peroxisome proliferator-activated receptor delta (PPARd) signaling pathway - cell viability counter screen (AID 743211); further: nearly all actives have a fitted effect of over 55% in size
Method in brief: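 qHTS cell viability: PPARd-bla HEK293H; 17 h cpd, 37C; CellTiter-Glo, luminescence at 30 min RT.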

[10] = target: Peroxisome proliferator-activated receptor delta (Homo sapiens) (UniProt Q03181); assay: qHTS assay to identify small molecule agonists of the peroxisome proliferator-activated receptor delta (PPARd) signaling pathway (AID 743212; calls by dose curve)
Chain of Peroxisome proliferator-activated receptor delta (Homo sapiens) (Q03181 whole entry, looked up): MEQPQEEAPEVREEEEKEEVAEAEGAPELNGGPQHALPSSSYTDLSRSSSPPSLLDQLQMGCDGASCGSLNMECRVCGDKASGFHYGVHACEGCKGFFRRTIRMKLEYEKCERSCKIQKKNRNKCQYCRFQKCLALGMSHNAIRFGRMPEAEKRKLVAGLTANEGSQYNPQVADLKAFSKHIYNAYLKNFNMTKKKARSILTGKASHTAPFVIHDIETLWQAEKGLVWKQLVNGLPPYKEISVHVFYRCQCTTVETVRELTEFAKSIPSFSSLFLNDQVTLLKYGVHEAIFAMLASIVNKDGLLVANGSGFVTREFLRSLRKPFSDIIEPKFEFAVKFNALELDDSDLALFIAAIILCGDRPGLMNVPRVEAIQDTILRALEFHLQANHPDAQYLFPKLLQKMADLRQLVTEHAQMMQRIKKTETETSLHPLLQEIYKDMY
Method in brief: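 Read-out: beta-lactamase FRET fluorescence after 2 h room-temperature incubation with LiveBLAzer B/G substrate. Cells were HEK293H carrying a UAS-bla reporter for PPARd, treated at 37 C with DMSO-dissolved compounds.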

[11] = qHTS assay to identify small molecule antagonists of the peroxisome proliferator-activated receptor delta (PPARd) signaling pathway - cell viability counter screen (AID 743213); further: nearly all actives have a fitted effect of over 50% in size
Method in brief: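 PPARd-bla HEK293H cells (3000/well) got compound plus 300 nM L165041 agonist for 17 h at 37 C. Viability in the same wells came from CellTiter-Glo luminescence after 30 min at room temperature.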

[12] = target: Peroxisome proliferator-activated receptor delta (Homo sapiens) (UniProt Q03181); assay: qHTS assay to identify small molecule antagonists of the peroxisome proliferator-activated receptor delta (PPARd) signaling pathway (AID 743215; active means well fitted inhibition curve with a large enough effect in the signal ratio in the repeat runs, not every such curve was filed as active; the % refers to the signal ratio;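 further: cells stimulated with agonist L165041 at 300 nM final during compound exposure; series mostly up to about 62 µM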)
Method in brief: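 Here, a reporter line (HEK293H, beta-lactamase under a UAS) measures PPARd signaling. Compounds are tested against agonist L165041 at 300 nM final concentration over 17 h at 37 C, with fluorescence read after substrate.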

[13] = qHTS assay to identify small molecule agonists of the farnesoid-X-receptor (FXR) signaling pathway - cell viability counter screen (AID 743218); further: nearly all actives have a fitted effect of over 45% in size
Method in brief: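 Quantitative HTS counter screen measuring ATP-based viability via CellTiter-Glo luminescence in HEK 293T cells carrying a UAS-driven beta-lactamase reporter, after 16 h compound exposure at 37 C.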

[14] = qHTS assay to identify small molecule antagonists of the farnesoid-X-receptor (FXR) signaling pathway - cell viability counter screen (AID 743221; active means well fitted cell-killing curve with a large enough effect in the repeat runs, not every such curve was filed as active; further: nearly all actives have a fitted effect of over 50% in size)
Method in brief: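 After a 5 h settling period, FXR-bla HEK 293T cells receive compound and chenodeoxycholic acid (50 uM final) and incubate 16 h at 37 C; CellTiter-Glo luminescence, read after 30 min at room temperature, reports cell viability.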

[15] = qHTS assay to identify small molecule agonists of the vitamin D receptor (VDR) signaling pathway - cell viability counter screen (AID 743224); further: series mostly up to about 63 µM; nearly all actives have a fitted effect of over 50% in size
Method in brief: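 CellTiter-Glo viability readout on VDR-bla cells, measured after 16 h of compound treatment at 37C in the same wells.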

[16] = qHTS assay for small molecule activators of the heat shock response signaling pathway - cell viability counter screen (AID 743209); further: nearly all actives have a fitted effect of over 50% in size
Method in brief: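 Compounds dissolved in DMSO were added to overnight-plated HSE-bla HeLa cells and left 5 h at 37 C. Cell viability was quantified by luminescence using CellTiter-Glo.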

[17] = target: Vitamin D3 receptor (Homo sapiens) (UniProt P11473); assay: qHTS assay to identify small molecule agonists of the vitamin D receptor (VDR) signaling pathway (AID 743222; calls by dose curve)
Chain of Vitamin D3 receptor (Homo sapiens) (P11473 whole entry, looked up): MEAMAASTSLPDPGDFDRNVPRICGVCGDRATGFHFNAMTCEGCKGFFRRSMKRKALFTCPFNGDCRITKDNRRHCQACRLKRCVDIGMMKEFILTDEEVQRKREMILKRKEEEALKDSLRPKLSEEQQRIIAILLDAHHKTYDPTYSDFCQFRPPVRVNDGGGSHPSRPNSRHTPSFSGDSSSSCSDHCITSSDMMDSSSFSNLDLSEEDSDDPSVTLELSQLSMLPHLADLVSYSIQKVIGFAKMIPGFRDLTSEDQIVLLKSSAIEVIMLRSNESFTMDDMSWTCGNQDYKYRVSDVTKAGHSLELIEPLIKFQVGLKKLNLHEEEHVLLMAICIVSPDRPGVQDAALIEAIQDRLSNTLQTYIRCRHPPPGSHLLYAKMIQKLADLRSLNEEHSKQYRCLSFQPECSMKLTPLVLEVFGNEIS
Method in brief: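 Tox21 cell reporter format: VDR-bla line, 16 h compound exposure in 5% CO2 at 37C, then fluorescence intensity after 2 h with LiveBLAzer B/G FRET substrate.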

[18] = target: Vitamin D3 receptor (Homo sapiens) (UniProt P11473); assay: qHTS assay to identify small molecule antagonists of the vitamin D receptor (VDR) signaling pathway (AID 743223; active means well fitted inhibition curve with a large enough effect in the signal ratio in the repeat runs, not every such curve was filed as active; the % refers to the signal ratio)
Method in brief: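 Reporter line VDR-bla; stimulus 1alpha,25-(OH)2 vitamin D3, 3 nM final; compound co-addition, 16 h 37C/5% CO2; LiveBLAzer B/G substrate 2 h RT; fluorescence intensity.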

[19] = target: Bile acid receptor (Homo sapiens) (UniProt Q96RI1); assay: qHTS assay to identify small molecule antagonists of the farnesoid-X-receptor (FXR) signaling pathway (AID 743217; active means well fitted inhibition curve with a large enough effect in the signal ratio in the repeat runs, not every such curve was filed as active; the % refers to the signal ratio)
Chain of Bile acid receptor (Homo sapiens) (Q96RI1 whole entry, looked up): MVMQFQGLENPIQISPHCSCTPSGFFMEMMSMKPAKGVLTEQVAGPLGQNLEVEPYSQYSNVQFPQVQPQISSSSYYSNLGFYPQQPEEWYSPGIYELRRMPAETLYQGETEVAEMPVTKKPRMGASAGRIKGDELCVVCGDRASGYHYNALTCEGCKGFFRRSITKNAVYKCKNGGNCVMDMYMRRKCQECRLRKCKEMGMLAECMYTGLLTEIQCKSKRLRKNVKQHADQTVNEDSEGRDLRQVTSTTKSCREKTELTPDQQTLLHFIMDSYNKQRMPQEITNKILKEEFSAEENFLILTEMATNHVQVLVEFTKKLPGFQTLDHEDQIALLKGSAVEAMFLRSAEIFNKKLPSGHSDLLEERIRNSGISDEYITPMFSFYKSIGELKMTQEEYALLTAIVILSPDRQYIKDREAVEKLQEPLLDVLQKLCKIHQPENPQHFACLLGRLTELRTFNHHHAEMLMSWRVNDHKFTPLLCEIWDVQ
Method in brief: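 Test compounds are pin-transferred onto FXR-bla HEK 293T cells, then chenodeoxycholic acid is added at 50 uM final. After 16 h at 37 °C, LiveBLAzer B/G substrate is applied for 2 h at room temperature and fluorescence read.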

[20] = target: Bile acid receptor (Homo sapiens) (UniProt Q96RI1); assay: qHTS assay to identify small molecule agonists of the farnesoid-X-receptor (FXR) signaling pathway (AID 743220; active means well fitted activation curve with a large enough effect in the signal ratio in the repeat runs, not every such curve was filed as active; the % refers to the signal ratio)
Method in brief: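 FXR-UAS-bla HEK 293T cells carrying a UAS-driven beta-lactamase reporter were plated for 5 h at 37C/5% CO2, then exposed to DMSO-dissolved Tox21 10K compounds for 16 h at 37C. A LiveBLAzer B/G FRET substrate was loaded for 2 h at room temperature before fluorescence reading.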

Measured: Potency

O=C(NCCO[N+](=O)[O-])c1cccnc1
not listed: [16] | [17] | [18] | [19] | [20]
inactive: all other assays above

C[C@H]1C[C@H]2[C@@H]3CCC4=CC(=O)C=C[C@]4(C)[C@@]3(Cl)[C@@H](O)C[C@]2(C)[C@@]1(O)C(=O)CO
not listed: [11] | [19] | [20]
inactive: all other assays above

COc1ccc(C(=O)N2CCN(CC(=O)N3CCOCC3)CC2)cc1
not listed: [10] | [11] | [12] | [16] | [18] | [19] | [20]
inactive: all other assays above

CN(C)c1ccc(CCO)cc1
not listed: [17] | [18] | [19] | [20]
inactive: all other assays above

C[N+]1(CC2COC(c3ccccc3)(C3CCCCC3)O2)CCCCC1 (stereo not drawn)
not listed: [10] | [11] | [12] | [13] | [17] | [18] | [19] | [20]
inactive: all other assays above

O=C1C(O)=C(O)C(=O)C(O)=C1O
not listed: [13] | [17]
inactive: all other assays above

O=[N+]([O-])c1ccc2[nH]ncc2c1
not listed: [11] | [13] | [18] | [19] | [20]
inactive: all other assays above

CCn1cc(C(=O)O)c(=O)c2cnc(N3CCNCC3)nc21
not listed: [10] | [12] | [17] | [18]
inactive: all other assays above

Nc1cccc([N+](=O)[O-])c1
not listed: [8] | [16] | [17] | [18]
inactive: all other assays above

OC(C#CCN1CCCC1)(c1ccccc1)c1ccccc1
not listed: [13] | [18] | [20]
inactive: all other assays above

Cc1cc(C(=O)O)ccc1[N+](=O)[O-]
not listed: [11] | [14] | [17] | [18] | [19] | [20]
inactive: all other assays above

O=C(OCCc1ccccc1)c1ccccc1
not listed: [8] | [13] | [17] | [19] | [20]
inactive: all other assays above

CC(C)(COC(=O)c1ccccc1)COC(=O)c1ccccc1
not listed: [8] | [11] | [13] | [17] | [18] | [19] | [20]
inactive: all other assays above

OCCNCc1ccccc1
not listed: [18] | [19] | [20]
inactive: all other assays above

CN(C)CCN(Cc1ccccc1)c1ccccn1
not listed: [9] | [11] | [13] | [17] | [18] | [19] | [20]
inactive: all other assays above

C=CCOC(=O)CCC1CCCCC1
not listed: [8] | [11] | [13] | [17]
inactive: all other assays above

Cc1[nH]c(C)c(Cl)c(=O)c1Cl
not listed: [8] | [11] | [18] | [19] | [20]
inactive: all other assays above
